Source: PubChem BioAssay (National Center for Advancing Translational Sciences (NCATS))
12-LOX inh: inhibitors of human 12S-lipoxygenase ALOX12. AID 1671190. purified 12hLO, xylenol orange hydroperoxide absorbance. Potency, µM (doses to about 108 µM), for inactives: top-dose activity change, negative = inhibition, usual class: inhibitors. P18054. 580,000 compounds, 1.1% hits; further: on the % scale 0 is the no-effect control and ±100 the full control effect
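Purified human 12hLO at 150 nM in 25 mM Hepes, 0.01% Triton X-100, pH 7.0, preincubated 15 min at room temperature with compound. Reaction started with 40 uM arachidonic acid, 30 min at room temperature. Hydroperoxide measured by Fe-xylenol orange, 573/405 nm absorbance ratio.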
JMJD2A Tudor inh: blocks the human JMJD2A Tudor domain | Potency, µM (doses to about 114 µM), for inactives: at the top dose activity change, negative = inhibition, hits mostly inhibitors | 390,000 compounds, 4.4% hits | AlphaScreen JMJD2A-Tudor / H3K4me3 peptide binding; further: on the % scale 0 is the no-effect control and ±100 the full control effect; nearly all actives have a fitted effect of over 50% in size
G9a block: inhibitors of human histone lysine methyltransferase G9a | Q96KQ7 | G9a H3K9 monomethylation, AlphaScreen, 2 h | Potency, µM (highest dose often 102 µM), without a hit: at the top dose activity, negative = inhibition, actives largely listed as inhibitors | 350,000 compounds, 8.8% hits; further: on the % scale 0 is the no-effect control and ±100 the full control effect; nearly all actives have a fitted effect of over 75% in size
Target sequence (Q96KQ7 913-1193 limits assumed): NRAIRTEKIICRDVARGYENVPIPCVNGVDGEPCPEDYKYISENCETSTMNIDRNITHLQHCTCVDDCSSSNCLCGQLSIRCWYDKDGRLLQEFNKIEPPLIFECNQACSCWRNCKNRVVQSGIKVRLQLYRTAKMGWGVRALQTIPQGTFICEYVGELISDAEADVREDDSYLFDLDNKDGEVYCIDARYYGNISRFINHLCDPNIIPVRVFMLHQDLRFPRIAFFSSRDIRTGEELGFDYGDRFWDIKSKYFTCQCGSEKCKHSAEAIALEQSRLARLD
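Signal arises when biotinylated H3K9 peptide, once monomethylated, bridges streptavidin donor and antibody-captured acceptor beads. Enzyme at 20 nM was preincubated 15 min with test compounds; peptide 500 nM and SAM 20 uM then reacted for 2 h.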
BAZ2B inh: blocks human BAZ2B; AlphaScreen BAZ2B-H3K14Ac peptide displacement; Potency, µM (top dose mostly 114 µM), without a hit: top-dose activity change, negative = inhibition, most hits filed as inhibitors; 360,000 compounds, 4.4% hits; AID 504333; further: on the % scale 0 is the no-effect control and ±100 the full control effect; nearly all actives have a fitted effect of over 60% in size
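AlphaScreen displacement: compounds (up to 110uM) incubated 30 min at room temperature with a preformed 50 nM BAZ2B/50 nM biotinylated H3K14Ac peptide complex in PBS pH 7.4 with Tween-20. Donor and acceptor beads at 10 ug/mL final added, 20 min light-protected before reading.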
HP1b chromo inh: inhibitors of HP1-beta chromodomain binding to methylated histone tails; 390,000 compounds, 0.56% hits; Potency, µM (series often up to 114 µM), without a hit: top-dose activity change, negative = inhibition, actives largely listed as inhibitors; AlphaScreen HP1-beta / biotin-H3K9me3 peptide binding; P83916; further: nearly all actives have a fitted effect of over 70% in size
Target sequence (P83916 whole entry, looked up): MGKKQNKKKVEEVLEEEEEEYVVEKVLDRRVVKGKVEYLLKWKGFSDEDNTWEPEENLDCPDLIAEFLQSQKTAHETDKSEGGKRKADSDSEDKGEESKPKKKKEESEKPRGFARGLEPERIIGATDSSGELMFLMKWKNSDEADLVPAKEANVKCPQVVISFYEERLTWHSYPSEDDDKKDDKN
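AlphaScreen: HP1-beta (50 nM) preformed 30 min with biotin-H3(1-18)K9me3 peptide (50 nM) in PBS pH 7.4, 0.01% Tween-20. Compound added for 30 min at RT, then streptavidin donor/nickel chelate acceptor beads (10 ug/mL) for 30 min.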
PLK1 PBD inh: inhibitors of human PLK1 polo-box domain binding; Potency, µM, inactives show max response, negative = inhibition, most hits filed as inhibitors; P53350; 360,000 compounds, 2.8% hits; Plk1 PBD binding of FITC phosphopeptide, fluorescence polarization; further: series mostly up to about 57 µM; on the % scale 0 is the no-effect control and ±100 the full control effect; nearly all actives have a fitted effect of over 65% in size
Active calls of the source: *; ? = inconclusive; · = not tested or not shown; [ ] = dose if it differs, or a comment. In the library only some 9% were active in any assay of this set; here they are far more common. The call rests on the fitted dose curve; in most records, active means well fitted curve in the direction sought with a large enough effect; inconclusive means small, poorly fitted or top-dose-only effect, or another doubt; inactive means no such curve, though single readings can be large; an effect the other way counts as inactive or inconclusive. Potency means the concentration at half of the fitted maximal effect.

SMILES	12-LOX inh	JMJD2A Tudor inh	G9a block	BAZ2B inh	HP1b chromo inh	PLK1 PBD inh
Nc1nc(-c2ccc(-c3ccccc3)cc2)cs1	0%	-23%	45µM*	-32%	-8%	-20%
CCOc1cc2[nH]c(=S)n(Cc3ccc(C(=O)NCCCN4CCOCC4)cc3)c(=O)c2cc1OCC	16%	-32%	25µM*	-15%	63%	0%
Cc1nn(-c2ccccc2)c(C)c1C(=O)OCC(=O)NCc1ccco1	?	-28%	-27%[12.7 µM]	-11%	24%	-14%
O=C1[C@@H]2C[C@@H](CN2Cc2cccnc2)Oc2ccccc2N1CC1CC1	15%[176 µM]	·	·	·	·	·
c1ccc(-c2ccnc(NCC(c3ccncc3)N3CCOCC3)n2)nc1 (configuration not stated)	117%	·	·	·	·	·
Nc1nonc1-n1nnc(C(=O)N/N=C/c2ccccc2Cl)c1CN1CCOCC1	-11%	-2%	-36%	-25%	18%[57 µM]	0%
CCN(CC)CCCN1C(=O)C(O)=C(C(=O)c2sc(C)nc2C)C1c1ccc(C)o1 (configuration not stated)	·	·	-17%[59 µM]	-22%	·	·
CC(C)c1nnc(NC(=O)CC(C)c2ccccc2)s1 (configuration not stated)	0%	1%	·	?	39%	-6%
CCC(=O)c1c[nH]c(C(=O)NCc2cccc(C(F)(F)F)c2)c1	?	-7%	12%[0.501 µM]	-2%	36%	4%
O=C(c1ccccc1Cl)N1CCC(CCc2ccc(O)cc2)CC1	14%	·	·	·	·	·
Cc1ccc(S(=O)(=O)N2CCOCC2)cc1NC(=O)CN1CCN(C)CC1	16%	-15%	-3%[59 µM]	0%	14%	3%
COc1ccc(CN2CCCC(C(=O)N3CCCCC3)C2)cc1OC (configuration not stated)	-21%	20µM*	2.8µM*	71µM*	9%	-4%
CSc1nc(-c2ccco2)nn1S(=O)(=O)c1ccc(C)cc1	-111%	-12%	40µM*	-7%	3%	?
CCn1c(-c2csc3ccccc23)n[nH]c1=S	14%	13µM*	2.2µM*	-28%	-19%	0%
Cc1cccc(-n2c(-c3csc4ccccc34)n[nH]c2=S)c1	-22%	?	1.3µM*	?	?	-13%
COc1ccc(CN2CCC3(CC2)CC(O)CCO3)c(OC)c1 (configuration not stated)	13%	·	·	·	·	·
Cc1ccccc1CCNC(=O)C1CCC(=O)N(CCc2cccc(F)c2)C1 (configuration not stated)	0%	?	6%[12.7 µM]	8%	20%	30µM*
COc1ccc(Cn2c(=O)sc3ccccc32)cc1	0%	23%	24%[59 µM]	71%	68%	4%
CCOC(=O)C[C@H]1c2cc(F)ccc2S(=O)(=O)N1c1ccccc1	?	-4%	·	·	38%	0%
CCOC(=O)Cn1c2c(c(=N)c3c1CCC3)CCC2	-1%	-1%	12%[59 µM]	58%	57%	-6%
CC(=O)c1ccc(NC(=O)Cn2cnc(S(=O)(=O)N3CCCC3)c2)cc1	·	4%	26%	-15%	25%	-8%
CN(C)c1ccc(N=Cc2nc(-c3ccccc3)oc2OC(=O)c2cccc(Br)c2)cc1	?	?	32µM*	35µM*	-22%	-10%
COc1cccc2c1C(=O)c1c(O)c3c(c(O)c1C2=O)C[C@@](O)(C(=O)CO)C[C@@H]3O[C@H]1C[C@H](N)[C@H](OC2CCCCO2)[C@H](C)O1 (some centres not stated)	7%[57.4 µM]	·	-45%[12.7 µM]	·	·	·
COc1ccc(-c2csc(NC(=O)C3CC(=O)N(Cc4ccccc4)C3)n2)cc1OC (configuration not stated)	?	?	50µM*	?	-24%	-6%
CC1CCC(NC(=O)C2CCN(S(=O)(=O)c3ccc4nc5c(c(C(=O)O)c4c3)CC(C)CC5)CC2)CC1 (configuration not stated)	-18%	-6%	50µM*	-16%	17%	-12%
SMILES	12-LOX inh	JMJD2A Tudor inh	G9a block	BAZ2B inh	HP1b chromo inh	PLK1 PBD inh
CCc1nc2ccccc2n1CC(=O)OCC(=O)N(CC(C)C)c1c(N)n(Cc2ccccc2)c(=O)[nH]c1=O	-17%	-5%	56µM*	6%	29%	3%
N#CCCN(Cc1cccnc1)C(=O)c1ccc(S(=O)(=O)N2CCOCC2)cc1	-23%	-10%[11.4 µM]	14%[59 µM]	4%	4%	-20%
S=c1[nH]nc2nnc3ccccc3n12	?	-19%	3.2µM*	?	-5%	-12%
COc1ccc(CC(=O)NCCS(=O)(=O)N2CCN(c3ccccc3)CC2)cc1	-18%	-11%	45µM*	-1%	-1%	0%
CCN(C(=O)Cn1c(=O)oc2ccccc21)c1cccc(C)c1	388%	?	-45%	-25%	9%	27µM*
COc1cc(NC(=S)N2CCOCC2)c(OC)cc1Cl	494%	-12%	-2%	-16%	24%	-14%
CCN1/C(=C\C=C2\C(=O)N(C)C(=S)N2C)Sc2ccccc21	-29%	-29%[11.4 µM]	?	·	?	-17%
CSC1=NSC2=NC(=O)/C(=C/c3coc4ccc(O)cc4c3=O)C(=N)N12	18µM*	?	?	?	-22%	?
COc1cccc(/C=N/NC(=O)CC(=O)NCCc2ccc(OC)c(OC)c2)c1	0%	?	0%	10%	-17%	27µM*
CCCCC(c1nnnn1CCOC)N1CCN(Cc2ccccc2)CC1 (configuration not stated)	?	-31%	?	-32%	74%	-13%
CC(OC(=O)c1cccs1)C(=O)NCCc1ccccc1 (configuration not stated)	-16%	-7%	14%	6%	0%	-6%
Cc1c(Cl)cccc1N/C(=N/S(=O)(=O)c1cccs1)c1ccccc1	?	-6%	·	4%	6%	-17%
O=C(O)c1cc(-c2ccc(N3CCOCC3)cc2)nn1-c1ccc(F)cc1F	?	-14%	45µM*	4%	17%	-15%
CN(C)C1C(=O)C(C(N)=O)=C(O)[C@@]2(O)C(=O)C3=C(O)c4c(O)ccc(Cl)c4[C@@H](O)C3C[C@@H]12 (some centres not stated)	·	·	35µM*	·	·	·
O=C(NCc1c(F)cccc1F)c1cc(COc2c(F)cccc2F)on1	2%	-3%	28%	28%	35%	-15%
O=C(OCC(=O)N1N=C(c2ccc(Cl)cc2)CC1c1ccco1)c1cncc(Br)c1 (configuration not stated)	7.9µM*	?	·	·	-14%[57 µM]	?
COc1ccc(CC2CCOC2=O)cc1 (configuration not stated)	-1%	-23%	-16%[59 µM]	·	12%	-5%
COc1ccc(-c2cc(C(=O)Nc3nc4ccccc4s3)c3ccccc3n2)cc1OC	-21%	-23%	7%[59 µM]	1%	22%	?
CCOc1ccc(-c2c(=O)n(OCc3ccccn3)c3ccccc3[n+]2[O-])cc1	-1%	-5%	17%	-9%	17%	-4%
COc1ccc(C(=O)COC(=O)CNC(=O)c2ccc(C)s2)c(OC)c1	-29%	-26%	·	·	19%	-12%
CN(C)C(=O)CNS(=O)(=O)c1ccc(F)c(F)c1	-5%	·	·	·	·	·
CC1(C)Cc2c(sc(NC(=O)C(=O)N3CCCC3)c2C(N)=O)CO1	0%	-34%	50µM*	-34%	25%	24µM*
Oc1ccc(/C=N/n2c(-c3ccccc3)n[nH]c2=S)cc1	-55%	20µM*	-1%[0.501 µM]	-3%	42%	-10%
Cc1c(OCC(=O)NC(Cc2ccc(Cl)cc2)C(=O)O)ccc2c(-c3ccccc3)cc(=O)oc12 (configuration not stated)	?	-20%	-7%[12.7 µM]	-2%	15%	67µM*
